Measurements reported in the supplement of paper PMC6555819.

Experiments:
Test in all cases: PBM binding z-score (relative to random genomic background probes); higher = stronger binding; sequences stand for … in GC…GCGATTGACAGCGTAGAATGAAGG
[1] = system: FXR:RXRa (NR concentration 270 nM, RXRa partner concentration 90 nM)
Method in brief: (§1)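 Ligand-free nuclear receptor dimers were bound for 1 h to custom Agilent 4×180K protein-binding microarrays. Detection used antibodies against each partner (one per run). Binding z-scores rest on regression-normalized fluorescence, with random background probes as the reference.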

[2] = system: LXRa:RXRa (NR concentration 270 nM, RXRa partner concentration 90 nM)
Method in brief: as §1

[3] = system: LXRa homodimer (NR concentration 270 nM)
Method in brief: as §1

[4] = system: LXRb:RXRa (NR concentration 270 nM, RXRa partner concentration 90 nM)
Method in brief: as §1

[5] = system: LXRb homodimer (NR concentration 270 nM)
Method in brief: as §1

[6] = system: PPARa:RXRa (NR concentration 270 nM, RXRa partner concentration 90 nM)
Method in brief: as §1

[7] = system: PPARg:RXRa (NR concentration 180 nM, RXRa partner concentration 90 nM)
Method in brief: as §1

[8] = system: PPARg:RXRa 270nM:90nM, anti-RXR (NR concentration 270 nM, RXRa partner concentration 90 nM)
Method in brief: as §1

[9] = system: PPARg:RXRa 30nM:10nM, anti-RXR (NR concentration 30 nM, RXRa partner concentration 10 nM)
Method in brief: as §1

[10] = system: PPARg:RXRa 90nM:30nM, anti-RXR (NR concentration 90 nM, RXRa partner concentration 30 nM)
Method in brief: as §1

Sequence | PBM binding z-score [1] | PBM binding z-score [2] | PBM binding z-score [3] | PBM binding z-score [4] | PBM binding z-score [5] | PBM binding z-score [6] | PBM binding z-score [7] | PBM binding z-score [8] | PBM binding z-score [9] | PBM binding z-score [10]
TTACCAAAGTGAGCTGAGGTCGTTGATCCAACTC | 0.648 | 0.0425 | -0.525 | 0.222 | -1.12 | 0.635 | -0.509 | -0.168 | 0.0696 | -0.371
CCGACTGCGGCAAAGGTTACCATACTCAGTACGA | 0.819 | 1.26 | 0.087 | 1.73 | -0.464 | 2.59 | 2.8 | 4.2 | 2.28 | 4.38
GCTACTAGGTCAGGTTGGTCAGCTAACGGGTACG | 1.47 | 0.811 | 0.0315 | 0.809 | 0.129 | 2.66 | 4.12 | 3.52 | 0.868 | 3.19
ATCGCAAGGTCGAAGGTGAGTATACCCACCCGAA | 1.5 | 1.58 | -0.525 | 1.16 | -0.359 | 3.01 | 2.77 | 3.69 | 0.969 | 2.25
GGAACGAGGGCAAGTTGATAGTAGAGTTTGATGG | 0.866 | 0.53 | -0.29 | 0.413 | -0.108 | 1.74 | 1.01 | 0.848 | 0.216 | 0.579
TCATATAGGTAAAAGGTGAAAGTCGGTGTGGTAA | 1.8 | 2.29 | 0.452 | 2.29 | 0.0331 | 5.57 | 9.43 | 8.85 | 10.3 | 10.2
CGAACTAGGTCAGAACAGGACAGTGTAGGATGAT | 1.59 | 0.807 | -0.126 | 0.58 | -0.539 | 3.33 | 5.09 | 4.48 | 1.85 | 3.29
CCTACTGGGCCATCAGGTCATTGAAATCAACGTT | 1.33 | 1.07 | 1.03 | 1.45 | -0.244 | 2.74 | 2.67 | 3.66 | 1.23 | 2.99
GCTGCTAGGTCAGGTTGGTCAGCTAGCGGGTACG | 1.15 | 0.736 | -0.0466 | 0.193 | -0.466 | 1.36 | -0.0149 | 0.792 | -0.603 | 0.329
TCTGCTAGGTCGACGATGGTCAGCTAATCTGCTA | -0.0207 | 0.0577 | -1.03 | -0.332 | -1.02 | 0.202 | -0.26 | 0.642 | 1.2 | 0.698
GCGACTGGGGCATCAGCAGGTTAACATAACTTAA | -0.169 | -0.338 | -0.456 | 1.01 | -0.643 | 1.27 | 1.18 | 1.16 | 0.116 | 0.609
ACAGACAGGTGAGTGAAGGTAACTCCGCTGGACG | 0.216 | -0.067 | -0.195 | -0.498 | -0.566 | 0.0372 | 0.503 | -0.251 | 0.0064 | -0.389
TCTCGGAGGGCACGAAGGTCAGAGCTTTCCAGAG | 1.96 | 2.22 | 0.0808 | 1.7 | -1.18 | 2.96 | 1.3 | 2.4 | 1.73 | 1.99
CGTCCAAGGTCAAGGTCAGTTAAAGAGACTCGAA | 7.98 | 6.08 | 1.79 | 4.95 | 1.26 | 6.11 | 6.45 | 6.18 | 2.97 | 5.03
CCAGACAGGTGAAAGGTAACGCAGTCTGGTACGC | 0.748 | 0.83 | -0.423 | 0.898 | -0.326 | 3.57 | 5.87 | 6.19 | 4.19 | 6.4
CGAACTAGGTCAGAACAGAACAGTGAAGGATGAT | 0.766 | 0.278 | -0.166 | 0.401 | -0.644 | 2.7 | 5.43 | 4.46 | 1.89 | 3.74
TCATATAGGTAAAGGTGAAACTCGAACGATATGA | 0.837 | 1.52 | -0.0632 | 1.7 | -0.204 | 3.58 | 4.46 | 4.88 | 4.59 | 5.12
TCAGACAGGTGAAGGTAACTCCGGTACGCAGTCG | 0.787 | 2.08 | -0.352 | 0.966 | -0.314 | 1.21 | 0.509 | 2.09 | 3.78 | 2.96
CGTCCAAGGTCAAAGGTTAGTGAAGAGATGACGG | 7.74 | 5.92 | 1.42 | 5.09 | 1.54 | 6.47 | 8.94 | 7.84 | 7.41 | 8.3
AATACAGGGTCGTCGTAGGCCAGAGTACGCACAG | 2.12 | 1.97 | 0.0247 | 1.42 | 0.00201 | 2.91 | 1.93 | 1.36 | 0.194 | 0.808
GCTGCTAGGTCAGGGTGGTCAGCTAACGGGTACG | 1.3 | 1.02 | -0.198 | 0.35 | -0.645 | 2.03 | 1.63 | 1.95 | -0.181 | 1.09
GGAACGAGGGCATTCGAGTTGATGGCATGGCGAT | 1.48 | 1.27 | -0.635 | -0.299 | -0.896 | 1.31 | 0.637 | 0.324 | -0.665 | -0.326
ATCGAAAGGTCGACGAGGTGACTATACACCGTTT | 4.76 | 3.44 | 0.283 | 3.17 | 0.252 | 4.53 | 3.26 | 3.2 | 1.22 | 2.33
CAAACTAGGTCACGACAGGTCAAAGTCGAATGAC | 6.86 | 7.66 | 5.39 | 6.7 | 0.955 | 6.08 | 9.79 | 7.85 | 6.54 | 8.02

Sequence | PBM binding z-score [1] | PBM binding z-score [2] | PBM binding z-score [3] | PBM binding z-score [4] | PBM binding z-score [5] | PBM binding z-score [6] | PBM binding z-score [7] | PBM binding z-score [8] | PBM binding z-score [9] | PBM binding z-score [10]
AGTCAAAGTTCATCTACGTAACGTAAGATATGCT | 6.79 | 6.21 | 5.33 | 3.97 | 1.6 | 4.77 | 6.55 | 6.3 | 3.58 | 5.65
AGAATGAGGTTACGATCAGGGAAACAGAATACAT | 1.98 | 1.94 | -0.122 | 1.75 | -0.632 | 3.9 | 2.97 | 2.65 | 1.2 | 2.18
CGTCCAAGGTCTGCAGGTCAGTGAAAGCGACGTG | 0.149 | 0.12 | -0.428 | 0.0193 | -1.21 | 0.759 | -0.32 | 0.0368 | -0.45 | -0.257
GATACAGGGTCCGCTAGAGGCCAGAGTATGGAAA | -0.588 | -0.752 | -0.713 | -1.11 | -1.38 | -0.848 | 0.112 | -0.726 | -0.417 | -1.24
CCTAGCAGGCCAATCTGGGTCACTCAAGGCTTGA | 1.5 | 1.42 | -0.498 | 0.851 | -1.04 | 3.1 | 1.69 | 2.6 | -0.232 | 1.52
TCATACAGGTAAATGCTAGGTGAAAGTCCGATCT | 0.695 | 0.892 | 0.122 | 0.729 | 0.432 | 1.07 | 0.609 | 2.04 | 3.75 | 2.83
CGTCCAAGGTCAATGGTCAGTGAAGAGATGACGG | 6.47 | 4.43 | 0.613 | 3.19 | 0.452 | 4.93 | 4.14 | 4.38 | 1.83 | 3.55
CCTCCTGGGCCACGAAAGGTCATTGATTCAGTGA | 3.25 | 5.1 | 4.52 | 4.15 | -0.0448 | 4.14 | 1.39 | 2.94 | 0.283 | 2.02
CGTCAAAGTTCAACTAGGGTAACGTAAAGCACGC | 7.53 | 6.47 | 4.77 | 4.43 | 2.39 | 5.32 | 5.78 | 5.97 | 2.98 | 5.07
ACTAGCAGGCCAAGTTTGGGCCACTCAAACAAAG | -0.478 | -0.716 | -0.865 | -0.61 | -1.23 | -0.243 | -0.254 | -0.685 | -0.785 | -0.814
CTCGAAAGGTCGGTTGAGGTGAGTAGACGGATAA | 2.24 | 1.85 | 0.0366 | 1.44 | -0.503 | 2.76 | 0.386 | 1.51 | 0.222 | 0.586
CCTACTAGGTCATGGTCAGCTAATCTACAGTATG | 3.8 | 2.57 | 0.658 | 2.06 | 0.291 | 4.33 | 6.76 | 5.84 | 3.38 | 4.97
AATCCAGGGTCATCGTAGGCCAGAGTACGCACAG | 7.58 | 6.18 | 1.65 | 4.8 | 0.807 | 5.75 | 6.7 | 6.07 | 3.18 | 4.59
CCGATTGGGGCAAGGTTACCATAACGCACAGCCA | 0.189 | 0.481 | -0.246 | 0.649 | -1.05 | 1.28 | 1.44 | 1.49 | 0.0472 | 0.943
ATACCAAGGTGATCGAGAGGTCGTTGATACTAAC | 1.97 | 1.51 | 0.71 | 1.37 | 0.0291 | 1.72 | 0.979 | 1 | 0.238 | 0.545
GCTATTAGTTGGAAGGGCAACCGAATGATTCTCG | -0.211 | -0.165 | 0.178 | -0.0403 | -0.253 | 0.0818 | 0.375 | 0.723 | -0.127 | 0.108
TGAATGAGGGTAAAGATCAGGGAACGTGGCGTCG | 0.332 | 0.35 | -0.456 | -0.0766 | 0.875 | 2.98 | 4.39 | 5.94 | 4.5 | 6.32
TCTGCTAGGTCAAGGATGGTCAGCTAATCTGCTA | 2.86 | 2.82 | -0.0468 | 1.48 | -0.198 | 3.12 | 2.01 | 3.21 | 2.02 | 2.71
GGAACGAGGGCATTCGAGTTGACAGCATGGCGAT | 1.65 | 1.9 | -0.394 | -0.0362 | -0.953 | 1.34 | 0.875 | 0.675 | -0.547 | -0.0204
CCTATTAGTTGATCATAAGGGCAACCGAAGCTCG | 0.383 | 0.258 | 0.608 | 0.291 | 0.94 | 0.433 | 0.394 | 0.295 | 0.0236 | 0.185
CGAACGCGGGCATGAGTTGATAGCAAATGCCGAT | -0.653 | -0.715 | -0.461 | -0.883 | -1.24 | -0.441 | 0.36 | -0.484 | -0.861 | -0.633
CAAACTAGGTCAAGGACAAAGTCGGTTTGTGCCA | 3.65 | 2.54 | 0.38 | 1.43 | 0.178 | 4.59 | 7.75 | 6.74 | 4.87 | 6.38
CCTTACGGGTCACGAGGTTATAGGACGACGAGCG | 6.8 | 4.66 | 0.193 | 3.75 | -0.117 | 5.93 | 7.51 | 6.72 | 3.51 | 5.65
ATATGTAGATTAAGGGTCATTCAGGTTGGTTCGC | 3.93 | 4.24 | 3.27 | 3.96 | 1.38 | 4.74 | 6.74 | 6.77 | 6.28 | 7.43
